# Screening results deposited in PubChem BioAssay by The Scripps Research Institute Molecular Screening Center.
# Fam108B inh: blocks mouse Fam108B hydrolase in RBBP9 counter-screen; recombinant Fam108B, FP-Rh probe fluorescence polarization; inhibition, % at 9.51 µM; 300,000 tested, 0.33% active; AID 1947;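 active = inhibition above the screen mean inhibition plus 3 SD, computed separately per campaign, cut at about 18% in these data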;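 also: inhibitors lower polarization as less probe binds the enzyme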
# LYPLA1 inh: LYPLA1 (human) inhibition in PME1 counter-screen | recombinant LYPLA1, FP-Rh probe fluorescence polarization | 320,000 tested, 0.16% active | O75608 | AID 2174 | inhibition, % at 5.9 µM;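 active = inhibition above the mean of all tested compounds plus 3 SD, set per campaign, cut at about 14% in these data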;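 also: inhibitors block serine hydrolase probe labeling of LYPLA1 so polarization falls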
# PME-1 inh: blocks human protein phosphatase methylesterase 1; inhibition, % at 5.9 µM; Q9Y570; 320,000 tested, 0.53% active; recombinant PME-1, FP-Rh probe fluorescence polarization; AID 2130;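 active = inhibition above the campaign mean of all compounds plus 3 SD, cut at about 26% in these data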;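 also: competitive labeling of PME-1 active site by serine hydrolase directed probe; inhibitors block probe labeling so polarization falls and inhibition rises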
# Target sequence (Q9Y570 whole entry, looked up): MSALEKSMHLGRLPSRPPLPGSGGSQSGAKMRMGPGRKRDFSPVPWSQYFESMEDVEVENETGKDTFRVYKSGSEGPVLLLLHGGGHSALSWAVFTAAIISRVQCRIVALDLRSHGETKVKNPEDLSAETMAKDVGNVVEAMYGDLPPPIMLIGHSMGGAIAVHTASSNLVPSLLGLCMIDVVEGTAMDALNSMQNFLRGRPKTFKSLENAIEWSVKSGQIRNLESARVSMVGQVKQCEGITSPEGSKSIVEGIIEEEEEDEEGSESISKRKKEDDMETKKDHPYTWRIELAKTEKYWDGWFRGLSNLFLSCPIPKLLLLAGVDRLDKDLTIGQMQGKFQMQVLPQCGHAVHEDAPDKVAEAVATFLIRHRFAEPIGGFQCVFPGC
# GSTO1 inh: counter-screen for RBBP9 inhibitors: inhibitors of human GSTO1 | P78417 | recombinant GSTO1, activity-based probe fluorescence polarization | inhibition, % at 5.96 µM | 300,000 tested, 1.1% active;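 active = inhibition above the campaign mean inhibition plus 3 SD, cut at about 35% in these data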
# PREPL inhibitor: inhibitors of human prolyl oligopeptidase-like enzyme PREPL; 320,000 tested, 0.68% active; inhibition, % at 5.96 µM; Q4J6C6; recombinant PREPL, fluorescence polarization activity-based probe; AID 2751; in the data active = inhibition above about 43%
# LYPLA2 counter: LYPLA2 (human) inhibition in PME1 counter-screen | inhibition, % at 5.9 µM | O95372 | recombinant LYPLA2, FP-Rh probe fluorescence polarization | AID 2177 | 320,000 tested, 0.38% active;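 active = inhibition above the screen-wide mean plus 3 SD, limit set per campaign, cut at about 26% in these data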
# Target sequence (O95372 whole entry, looked up): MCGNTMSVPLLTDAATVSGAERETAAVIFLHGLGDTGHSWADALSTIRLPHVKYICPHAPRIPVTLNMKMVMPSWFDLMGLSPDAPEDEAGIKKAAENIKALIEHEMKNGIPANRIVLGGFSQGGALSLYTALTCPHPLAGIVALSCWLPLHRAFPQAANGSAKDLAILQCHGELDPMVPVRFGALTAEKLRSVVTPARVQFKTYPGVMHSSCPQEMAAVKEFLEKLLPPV
# Fam108b confirm: Fam108b (mouse) hydrolase inhibition, confirmation assay; shares compounds with Fam108B inh; recombinant Fam108b, FP-Rh probe fluorescence polarization; inhibition, % at 9.51 µM; 930 tested, 44% active;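 active = inhibition above a limit from the primary screen, the mean over all compounds plus 3 SD, cut at about 19% in these data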;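 also: inhibitors free the probe so polarization falls as inhibition rises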
# Fam108b ABPP HTS: inhibits mouse Fam108b in gel-based ABPP. shares compounds with Fam108B inh. recombinant Fam108b, fluorophosphonate probe. inhibition, % at 20 µM. 260 tested, 44% active. AID 588649; in the data active = inhibition above about 40%
# Numbers stand for hits; - = inactive; . = not tested or not shown. Sampled rows, rich in hits. Any-hit rate of the full collection: about 2%.
SMILES,Fam108B inh,LYPLA1 inh,PME-1 inh,GSTO1 inh,PREPL inhibitor,LYPLA2 counter,Fam108b confirm,others
COc1ccc(/C=C/C=N/NC(=O)COc2ccc(OC)cc2)cc1,-,-,-,-,-,-,.,
CCN(CC(=O)Nc1c(C(=O)OC)[nH]c2ccc(Cl)cc12)c1ccc2c(c1)OCO2,21.4,-,39.7,-,-,-,-,
CC(=O)NCCn1ccc2ccccc21,22.0,-,-,-,-,-,-,
Fc1ccc2nc(Nc3nc4cc5c(cc4s3)OCCO5)sc2c1,21.3,-,72.3,-,-,-,-,
NC1=NC[C@H](Cc2ccccc2)N1CCCCC1CCCCC1,-,-,-,-,-,-,.,
O=c1cnnc(NCc2ccccc2)[nH]1,22.3,-,-,-,-,-,-,
COc1cc2cc(-c3ccc(O)cc3O)nc(C)c2cc1OC,19.6,-,-,-,-,-,20.9,
O=C(N/C(=C\c1ccccc1)C(=O)N1CCOCC1)c1ccco1,42.2,-,-,-,-,-,-,
COc1ccc(CNC(=O)CN2C(=O)CSc3ccc(S(=O)(=O)N4CCCCC4)cc32)cc1,-,-,-,-,-,-,.,
O=C(Nc1ccc(-c2csc(Nc3ccc(Cl)cc3)n2)cc1)c1cccc(C(F)(F)F)c1,49.7,-,26.4,-,-,-,67.7,Fam108b ABPP HTS=95.0
Brc1cc2c(cc1/C=N/Nc1nc3ccccc3s1)OCO2,-,-,-,-,-,-,.,
Oc1c(Br)cc(/C=N/Nc2nncc3ccccc23)cc1Br,19.2,-,-,-,-,-,22.7,
CCOC(=O)Nc1nn(-c2ccc(C)cc2)c(=O)c(C#N)c1C,-,-,-,-,-,-,.,
CC(=O)Nc1nc2cc3c(cc2s1)OCO3,-,-,-,-,-,-,.,
Fc1ccc2nc(Nc3nc4cc5c(cc4s3)OCO5)sc2c1,39.7,-,52.5,-,-,-,45.7,Fam108b ABPP HTS=95.0
COc1cccc(C2C3=C(Nc4[nH]n(-c5ccccc5)c(=O)c42)c2ccccc2C3=O)c1 (centres undefined),23.9,-,27.7,-,-,-,31.1,
Cc1cc([N+](=O)[O-])ccc1N=Nc1c(N)[nH]n(-c2ccccc2)c1=O,-,-,-,-,-,-,.,
CCN(CC(=O)Nc1c(F)cccc1F)C(=O)c1ccc2c(c1)OCCO2,-,-,-,-,-,-,.,
O=C(O)CC(C(=O)O)N1C(=O)/C(=C/C=C/c2ccco2)SC1=S (centres undefined),34.1,-,-,36.7,-,-,-,
O=[N+]([O-])c1cc(Cl)ccc1N1CCCC1,-,-,-,-,-,-,.,
CN(C)c1cc(N/N=C\c2ccccc2)nc(N(C)C)n1,-,-,-,-,-,-,.,
O=C(NN1C(=O)/C(=C/C=C/c2ccco2)SC1=S)c1ccccc1O,44.4,-,-,-,-,-,24.9,
O=C(Nc1ccc(-c2csc(Nc3ccccc3)n2)cc1)c1cc([N+](=O)[O-])cc(C(F)(F)F)c1,64.5,-,-,-,-,-,87.0,Fam108b ABPP HTS=100.0
CCN(c1ccccc1)S(=O)(=O)c1ccc(NC(=O)c2nc(S(C)(=O)=O)ncc2Cl)cc1,38.1,-,-,-,-,-,37.1,Fam108b ABPP HTS=80.0
COc1cc(N=C2C(=O)N3c4c(cccc42)C(C)=CC3(C)C)cc(OC)c1,-,-,-,-,-,-,.,
SMILES,Fam108B inh,LYPLA1 inh,PME-1 inh,GSTO1 inh,PREPL inhibitor,LYPLA2 counter,Fam108b confirm,others
CC(C)CN1CCC(CNC(=O)CCc2nnc(Cc3c[nH]c4ccccc34)o2)CC1,-,-,-,-,-,-,.,
COc1cc(/C=N/NC(=O)CCn2c3ccccc3c3ccccc32)ccc1O,24.3,-,-,-,-,-,-,
CN(C)S(=O)(=O)c1ccc(C(=O)NCCC(=O)N2CCCC2)cc1,-,-,-,-,-,-,.,
C#CCOCCOCCOCCNc1nc(N2CCN(C(=O)C([C@@H](C)CC)n3cc(C(N)COC(=O)C(F)(F)F)nn3)CC2)nc(N2CCN(C(=O)[C@H](Cc3cc4ccccc4[nH]3)n3cc(C(N)CO)nn3)CC2)n1 (some centres undefined),-,-,-,-,-,-,.,
CC1CCN(S(=O)(=O)c2ccc(NC(=O)CCN3C(=O)c4ccccc4C3=O)cc2)CC1,-,-,-,-,-,-,.,
Oc1c(Br)cc(/C=N/Nc2ccc(Cl)nn2)cc1Br,25.7,-,-,-,-,-,-,
CCOC(=O)N1CCN(C(=O)c2cc(COc3cccc(C(F)(F)F)c3)on2)CC1,-,-,-,-,-,-,.,
CCOc1ccc2[nH]c(C(=O)N/N=C/c3cc(OC)c(OC)c(OC)c3)cc2c1,28.5,-,-,-,-,-,-,
Cc1cc(C(=O)OCC(=O)NC(C)C)c2ccccc2n1,-,-,-,-,-,-,.,
COc1cc(/C=N/NC(=O)c2cc3ccccc3[nH]2)ccc1O,20.4,-,36.0,-,-,-,18.7,
O=C(Nc1ccc(-c2csc(Nc3ccccc3)n2)cc1)c1cccc(C(F)(F)F)c1,-,-,-,-,-,-,.,
COc1ccc(OC)c2[nH]c(C(=O)N/N=C/c3ccccc3O)cc12,53.2,-,59.7,-,-,-,20.8,
CN1CCN(Cc2cccc(Oc3ccccc3)c2)CC1,-,-,-,-,-,-,.,
CN(CC(=O)Nc1ccc(N2CCOCC2)cc1)CC(=O)Nc1ccc(C(F)(F)F)cc1,-,-,-,-,-,-,.,
CC(=O)O[C@@H]1[C@@]2(C)O[C@H]2CC[C@]23O[C@H]2[C@H](OC3=O)C2=C(C)C(=O)O[C@@]21O,-,-,-,-,-,-,.,
CN(Cc1cccc(Cl)c1Cl)c1ccc(S(=O)(=O)N2CCCCC2)cc1[N+](=O)[O-],-,-,-,-,-,-,.,
Cc1cc(C(=O)CSc2ncccn2)c(C)n1Cc1ccco1,18.8,-,-,-,-,-,-,
Cc1nn(-c2ccccc2)c2c1C(c1ccc(F)cc1F)C(C#N)=C(N)O2 (centres undefined),-,-,-,-,-,-,.,
O=C(Nc1cccc(-c2csc(Nc3cccc(C(F)(F)F)c3)n2)c1)c1cc([N+](=O)[O-])cc(C(F)(F)F)c1,18.6,-,-,-,-,-,-,
CCOc1ccc(C(=O)NC(=S)Nc2cccnc2)cc1[N+](=O)[O-],-,-,-,-,-,-,.,
CCCN(C(=O)c1cc(S(=O)(=O)N(C)c2ccc(OCC)cc2)ccc1C)C1CCS(=O)(=O)C1 (centres undefined),.,-,-,.,-,-,.,
COc1ccc(/C=N/NC(=O)c2cc3c(OC)ccc(OC)c3[nH]2)cc1O,30.5,-,39.6,-,-,-,-,
Cn1c2ccccc2c2cc(C=NNC(=O)c3cc(O)ccc3O)ccc21,.,.,.,.,.,.,.,Fam108b ABPP HTS=85.0
CC(=O)NC1=NN(C(C)=O)C(C)(c2ccco2)S1 (centres undefined),21.7,-,-,-,-,-,-,
Cc1ccc(N=Nc2ccc(O)c3ncccc23)cc1C,-,-,-,-,-,-,.,
